Compounds without any hit were thinned out: in the full panel of roughly 83,000, 20% have a hit.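 Plates (96-well) were seeded with cells, treated with compound at one concentration, and incubated for 48 hours before percent growth was determined.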 The source made the active and inactive calls. Rule for the calls: active = growth percent below 10; inactive = the rest.
Experiments:
Assay in all cases: NCI-60 one-dose screen, 48 h (100 = growth as untreated, 0 = no growth, -100 = all killed)
Details in all cases: 10 µM unless noted
SK-MEL-2 melanoma = test system: SK-MEL-2 melanoma
EKVX NSCLC = test system: EKVX NSCLC
SN12C renal = test system: SN12C renal
UO-31 renal = test system: UO-31 renal
TK-10 renal = test system: TK-10 renal
ACHN renal = test system: ACHN renal
CAKI-1 renal = test system: CAKI-1 renal
A498 renal = test system: A498 renal
CCRF-CEM leukemia = test system: CCRF-CEM leukemia
MOLT-4 leukemia = test system: MOLT-4 leukemia
SR leukemia = test system: SR leukemia
RPMI-8226 leukemia = test system: RPMI-8226 leukemia
OVCAR-8 ovarian = test system: OVCAR-8 ovarian
OVCAR-5 ovarian = test system: OVCAR-5 ovarian
OVCAR-4 ovarian = test system: OVCAR-4 ovarian
SK-OV-3 ovarian = test system: SK-OV-3 ovarian
IGROV1 ovarian = test system: IGROV1 ovarian
OVCAR-3 ovarian = test system: OVCAR-3 ovarian
HS 578T breast = test system: HS 578T breast
NCI/ADR-RES ovarian = test system: NCI/ADR-RES ovarian

Measured: growth

Nc1cccc2c1CN(C1CCC(=O)NC1=O)C2=O (configuration not stated)
inactive: SK-MEL-2 melanoma 113% | EKVX NSCLC 94.7% | SN12C renal 106% | UO-31 renal 101% | TK-10 renal 132% | ACHN renal 105% | CAKI-1 renal 95.6% | A498 renal 84.8% | CCRF-CEM leukemia 98.7% | MOLT-4 leukemia 95.1% | SR leukemia 71.8% | RPMI-8226 leukemia 109% | OVCAR-8 ovarian 81.1% | OVCAR-5 ovarian 95.6% | OVCAR-4 ovarian 105% | SK-OV-3 ovarian 93.1% | IGROV1 ovarian 29.8% | OVCAR-3 ovarian 108% | HS 578T breast 112% | NCI/ADR-RES ovarian 104%

O=S(=O)(NCCCNc1nccc(-c2c(-c3ccc(F)c(O)c3)nc3sccn23)n1)c1ccc(Cl)cc1
inactive: SK-MEL-2 melanoma 27.7% | EKVX NSCLC 101% | SN12C renal 77.4% | UO-31 renal 67.8% | TK-10 renal 135% | ACHN renal 65.9% | CAKI-1 renal 54.7% | A498 renal 109% | CCRF-CEM leukemia 35.2% | MOLT-4 leukemia 46.1% | SR leukemia 61.6% | RPMI-8226 leukemia 43.1% | OVCAR-8 ovarian 52.9% | OVCAR-5 ovarian 129% | OVCAR-4 ovarian 99.1% | SK-OV-3 ovarian 85.3% | IGROV1 ovarian 80.2% | OVCAR-3 ovarian 88.7% | HS 578T breast 91.1%

O=C(O)c1ccc(-n2cc(CNc3ccc(C(F)(F)F)cc3)c(-c3ccccc3)n2)cc1
inactive: SK-MEL-2 melanoma 93.8% | EKVX NSCLC 91.8% | SN12C renal 94.6% | UO-31 renal 80.5% | TK-10 renal 110% | ACHN renal 88.9% | CAKI-1 renal 87.2% | A498 renal 87.6% | CCRF-CEM leukemia 91.4% | MOLT-4 leukemia 76.5% | SR leukemia 84.1% | RPMI-8226 leukemia 76.6% | OVCAR-8 ovarian 79.8% | OVCAR-5 ovarian 119% | OVCAR-4 ovarian 95.4% | SK-OV-3 ovarian 103% | IGROV1 ovarian 111% | OVCAR-3 ovarian 96.1% | HS 578T breast 93.7% | NCI/ADR-RES ovarian 101%

CCSc1nnc(NC(=O)COc2ccc(Cl)cc2C)s1
inactive: SK-MEL-2 melanoma 48.6% | EKVX NSCLC 102% | SN12C renal 101% | UO-31 renal 46.2% | TK-10 renal 116% | ACHN renal 96.5% | CAKI-1 renal 85.8% | A498 renal 109% | CCRF-CEM leukemia 99.1% | MOLT-4 leukemia 95.6% | SR leukemia 43.4% | RPMI-8226 leukemia 94.6% | OVCAR-8 ovarian 100% | OVCAR-5 ovarian 96.2% | OVCAR-4 ovarian 107% | SK-OV-3 ovarian 93.5% | OVCAR-3 ovarian 94.8% | HS 578T breast 101% | NCI/ADR-RES ovarian 106%
active: IGROV1 ovarian -17.9%

COc1cc(-n2nc(C(=O)Nc3ccc(C(=O)O)cc3)nc2-c2ccccc2)cc(OC)c1OC
inactive: SK-MEL-2 melanoma 106% | EKVX NSCLC 53% | SN12C renal 82.1% | UO-31 renal 58.6% | TK-10 renal 79.1% | ACHN renal 36.1% | CAKI-1 renal 52.2% | A498 renal 62.9% | CCRF-CEM leukemia 89% | MOLT-4 leukemia 95.8% | SR leukemia 118% | RPMI-8226 leukemia 108% | OVCAR-8 ovarian 86.3% | OVCAR-5 ovarian 86.3% | OVCAR-4 ovarian 110% | SK-OV-3 ovarian 64.3% | IGROV1 ovarian 51% | OVCAR-3 ovarian 94.4% | HS 578T breast 97.5% | NCI/ADR-RES ovarian 89.1%

COc1cc(C(=O)N2CCN(C(=O)c3ccco3)CC2)c(N)cc1OCc1ccccc1
active: IGROV1 ovarian -5.4%
inactive: SK-MEL-2 melanoma 77.6% | EKVX NSCLC 94.6% | SN12C renal 101% | UO-31 renal 41.9% | TK-10 renal 107% | ACHN renal 99.6% | CAKI-1 renal 105% | A498 renal 105% | CCRF-CEM leukemia 86.4% | MOLT-4 leukemia 95.4% | SR leukemia 86.5% | RPMI-8226 leukemia 71.9% | OVCAR-8 ovarian 99.8% | OVCAR-5 ovarian 107% | OVCAR-4 ovarian 92.9% | SK-OV-3 ovarian 113% | OVCAR-3 ovarian 105% | HS 578T breast 91.9% | NCI/ADR-RES ovarian 102%

O=S(=O)(NCCCNc1cc(-c2cn(-c3ccccc3)nc2-c2cccc(O)c2)ccn1)c1cccc2ccccc12
inactive: SK-MEL-2 melanoma 62.4% | EKVX NSCLC 37.5% | SN12C renal 51.4% | UO-31 renal 20.6% | TK-10 renal 66.3% | ACHN renal 29.8% | CAKI-1 renal 28.7% | A498 renal 43.6% | CCRF-CEM leukemia 26% | MOLT-4 leukemia 13.6% | SR leukemia 13.9% | OVCAR-8 ovarian 48.4% | OVCAR-5 ovarian 59.7% | OVCAR-4 ovarian 45.2% | SK-OV-3 ovarian 58.8% | IGROV1 ovarian 51% | OVCAR-3 ovarian 49.8% | HS 578T breast 15.6% | NCI/ADR-RES ovarian 39.9%
active: RPMI-8226 leukemia 7.85%

O=c1[nH]c(CN2CCN(c3ccccc3F)CC2)nc2sc3c(c12)CCC3
active: TK-10 renal -3.37%
inactive: SK-MEL-2 melanoma 87.6% | EKVX NSCLC 100% | SN12C renal 99.7% | UO-31 renal 95.2% | ACHN renal 113% | CAKI-1 renal 122% | A498 renal 93% | CCRF-CEM leukemia 100% | MOLT-4 leukemia 99.8% | SR leukemia 94.8% | RPMI-8226 leukemia 107% | OVCAR-8 ovarian 101% | OVCAR-5 ovarian 96.8% | OVCAR-4 ovarian 112% | SK-OV-3 ovarian 96.5% | IGROV1 ovarian 84.7% | OVCAR-3 ovarian 118% | HS 578T breast 121% | NCI/ADR-RES ovarian 111%

CNC(=O)c1cc(Oc2ccc3c(c2)sc2nc(-c4ccc(Cl)cc4)cn23)ccn1
inactive: SK-MEL-2 melanoma 116% | EKVX NSCLC 80.9% | SN12C renal 95.9% | UO-31 renal 85.7% | TK-10 renal 110% | ACHN renal 79.3% | CAKI-1 renal 78.8% | A498 renal 88.8% | CCRF-CEM leukemia 93.6% | MOLT-4 leukemia 93% | SR leukemia 82.9% | RPMI-8226 leukemia 92.4% | OVCAR-8 ovarian 73% | OVCAR-5 ovarian 113% | OVCAR-4 ovarian 55.2% | SK-OV-3 ovarian 66.2% | IGROV1 ovarian 87.6% | OVCAR-3 ovarian 82.7% | HS 578T breast 70.5% | NCI/ADR-RES ovarian 84.7%

Cc1cc(C)c2c(=O)[nH]c(SCC(=O)Nc3cccc(S(=O)(=O)N(C)C)c3)nc2n1
inactive: SK-MEL-2 melanoma 96.5% | EKVX NSCLC 93.3% | SN12C renal 109% | UO-31 renal 94.6% | TK-10 renal 98.4% | ACHN renal 108% | CAKI-1 renal 107% | A498 renal 104% | CCRF-CEM leukemia 89.1% | MOLT-4 leukemia 96.1% | SR leukemia 70.8% | RPMI-8226 leukemia 87.5% | OVCAR-8 ovarian 106% | OVCAR-5 ovarian 97.4% | OVCAR-4 ovarian 105% | SK-OV-3 ovarian 103% | IGROV1 ovarian 40.6% | OVCAR-3 ovarian 111% | HS 578T breast 122% | NCI/ADR-RES ovarian 105%

CC(=O)Nc1ccc2c(c1)/C(=C\C=C/c1ccc([N+](C)(C)C)cc1)c1ccccc1-2
inactive: SK-MEL-2 melanoma 80.9% | EKVX NSCLC 57.7% | SN12C renal 16.6% | UO-31 renal 64.5% | TK-10 renal 103% | ACHN renal 73.2% | CAKI-1 renal 65.8% | A498 renal 86% | CCRF-CEM leukemia 67.3% | MOLT-4 leukemia 63.6% | SR leukemia 90% | RPMI-8226 leukemia 73.6% | OVCAR-8 ovarian 57.4% | OVCAR-5 ovarian 53.9% | OVCAR-4 ovarian 28.1% | SK-OV-3 ovarian 70.2% | IGROV1 ovarian 67.1% | OVCAR-3 ovarian 78% | HS 578T breast 25.3% | NCI/ADR-RES ovarian 101%

CCCCC[C@@H]1Cc2cc(O)c(C(=O)O)c3c2[C@H](C[C@@]2(CCCO2)O3)O1
active: IGROV1 ovarian -4.39%
inactive: SK-MEL-2 melanoma 67.4% | EKVX NSCLC 108% | SN12C renal 104% | UO-31 renal 44.7% | TK-10 renal 129% | ACHN renal 108% | CAKI-1 renal 102% | A498 renal 133% | CCRF-CEM leukemia 94.5% | MOLT-4 leukemia 62.6% | SR leukemia 64.4% | RPMI-8226 leukemia 98.7% | OVCAR-8 ovarian 101% | OVCAR-5 ovarian 104% | OVCAR-4 ovarian 94.2% | SK-OV-3 ovarian 113% | OVCAR-3 ovarian 107% | HS 578T breast 122%

Cc1c(C2=NNC(c3ccc4c(c3)OCO4)C2)[n+]([O-])c2ccccc2[n+]1[O-] (configuration not stated)
inactive: SK-MEL-2 melanoma 81.4% | EKVX NSCLC 91.5% | SN12C renal 108% | UO-31 renal 84.6% | TK-10 renal 183% | ACHN renal 108% | CAKI-1 renal 107% | A498 renal 94.7% | CCRF-CEM leukemia 97.7% | MOLT-4 leukemia 105% | SR leukemia 92.2% | RPMI-8226 leukemia 98.9% | OVCAR-8 ovarian 109% | OVCAR-5 ovarian 91.9% | OVCAR-4 ovarian 76.3% | SK-OV-3 ovarian 97.1% | IGROV1 ovarian 84.4% | OVCAR-3 ovarian 93.4% | HS 578T breast 94.3%

O=C(/C=C/CN1CCOCC1)Nc1cc2c(Nc3cccc(Cl)c3F)ncnc2cc1OCCOC(F)F
inactive: SK-MEL-2 melanoma 95.9% | EKVX NSCLC 29.5% | SN12C renal 61.8% | UO-31 renal 36.8% | TK-10 renal 57.3% | ACHN renal 22.2% | CAKI-1 renal 24.9% | CCRF-CEM leukemia 102% | MOLT-4 leukemia 77.3% | SR leukemia 97.1% | RPMI-8226 leukemia 84.5% | OVCAR-8 ovarian 67.6% | OVCAR-5 ovarian 49.5% | OVCAR-4 ovarian 82.4% | OVCAR-3 ovarian 68.3% | HS 578T breast 64.9% | NCI/ADR-RES ovarian 60.9%
active: A498 renal 7.02% | SK-OV-3 ovarian 9.17% | IGROV1 ovarian 6.79%

Cc1c(C(=O)NCc2ccccc2)[n+](=O)c2cc(F)ccc2n1[O-]
inactive: SK-MEL-2 melanoma 40.8% | EKVX NSCLC 114% | SN12C renal 103% | UO-31 renal 39.4% | TK-10 renal 138% | ACHN renal 102% | CAKI-1 renal 79.7% | A498 renal 101% | CCRF-CEM leukemia 52.5% | MOLT-4 leukemia 130% | SR leukemia 70.6% | RPMI-8226 leukemia 64.1% | OVCAR-8 ovarian 116% | OVCAR-5 ovarian 103% | OVCAR-4 ovarian 98% | SK-OV-3 ovarian 109% | OVCAR-3 ovarian 93.2% | HS 578T breast 148% | NCI/ADR-RES ovarian 105%
active: IGROV1 ovarian -26.7%

O=C1CCCCN1CCCCC#Cc1ccccc1C#Cc1ccccn1
active: IGROV1 ovarian -11.3%
inactive: SK-MEL-2 melanoma 64.5% | EKVX NSCLC 106% | SN12C renal 106% | UO-31 renal 42.2% | TK-10 renal 136% | ACHN renal 86.4% | CAKI-1 renal 121% | A498 renal 114% | CCRF-CEM leukemia 74% | MOLT-4 leukemia 94.9% | SR leukemia 98.6% | RPMI-8226 leukemia 107% | OVCAR-8 ovarian 113% | OVCAR-5 ovarian 95.2% | OVCAR-4 ovarian 95.2% | SK-OV-3 ovarian 118% | OVCAR-3 ovarian 104% | HS 578T breast 118% | NCI/ADR-RES ovarian 92.2%

— PubChem BioAssay (NCI)
